Compound activity deposited in PubChem by National Center for Advancing Translational Sciences (NCATS).
Sampled rows, rich in hits. Any-hit rate of the full collection: about 3.6%.
FUS suppressor – qHTS for Suppressors of FUS Proteinopathy: Primary screen using FUS-linked yeast assay | AID 1347120, 2019 | Potency, µM (series often up to 76.6 µM), most hits filed as activators | hit rate 0.24% among 390,000 | S. cerevisiae FUS-expressing, growth rescue, OD600, 24 h;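 note: plate controls were DMSO vehicle for no effect and reference control for full effect; nearly all actives have a fitted effect of over 55% in size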
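Absorbance at 600 nm, taken 24hr after compound addition, measured rescue of FUS-yeast growth at 30C. Induction used 2% galactose with seeding at OD 0.005. Controls: CP55940 from 92uM final, DMSO only.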
TDP43 rescue – qHTS of TDP-43 Inhibitors; TDP-43 expressing yeast growth rescue, BacTiter-Glo, 24 h; Potency, µM (top dose mostly 46.1 µM), without a hit: at the top dose growth rescue (activation), hits mostly activators; hit rate 1.8% among 410,000; note: % of control where 0% means no effect; nearly all actives have a fitted effect of over 50% in size
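Readout is BacTiter-Glo luminescence of cell growth, so inhibitors register as activators. TDP-43-expressing yeast at OD600=0.02 in galactose medium, after raffinose pregrowth to mid-log, were incubated with compound for 24 hr at 30 deg C.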
ClpP mod – qHTS Assay for Activators of ClpP; AID 651965, 2013; purified B. subtilis ClpP, FRET peptide cleavage, 20 min; Potency, µM (doses to about 57.5 µM), for the others: at the highest dose activity change, negative = active; hit rate 1.9% among 340,000; active = well fitted falling curve with a large enough effect; inconclusive = small, poorly fitted or top-dose-only effect; inactive = no such curve, though single readings can be large or run the other way; note: the source files actives as falling curves though it sought activators and does not explain the sign; nearly all actives have a fitted effect of over 65% in size
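Purified B. subtilis ClpP, 10 microg/mL final in Tris/HCl pH8 with KCl, BSA, glycerol and Tween-20, cleaved an Abz/nitrotyrosine-quenched decapeptide. Fluorescence (ex 320, em 430) was read at 0 and 20 min at room temperature. Delta was normalized to 5.8 microM ADEP and DMSO/no-enzyme controls.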
MmCpn inh – Inhibitors of TCP-1 ring complex (TRiC) of Methanococcus maripaludis (MmCpn): qHTS | Chaperonin Mm-Cpn (Methanococcus maripaludis) | purified Mm-Cpn ATPase, ADP Transcreener TR-FRET | Potency, µM (titrated, usually from 76.9 µM), inactives show at the top dose activity, negative = inhibition, actives largely listed as inhibitors | hit rate 0.031% among 330,000; note: % is set by controls: 0 for no effect and ±100 for the full control effect; nearly all actives have a fitted effect of over 80% in size
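Reaction buffer contained 30 mM Tris pH 7.4, 100 mM KCl, 5 mM MgCl2 and 1 mM DTT. Mm-CPN (25 nM final) hydrolysed 10 uM ATP over 30 min at 37°C; ADP was read by HTRF.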
Abeta yeast res – qHTS for compounds that reverse cellular toxicity of Amyloid beta (A-beta) peptide in yeast: Primary Screen; Potency, µM (titrated, usually from 46.1 µM), usual class: activators; yeast expressing A-beta42, growth rescue, OD600, 48 h; response scale: 0% DMSO, 100% iron-clioquinol control; hit rate 0.063% among 410,000; note: nearly all actives have a fitted effect of over 55% in size
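Yeast growth medium received pinned compounds, then yeast cells expressing toxic A-beta were added; plates incubated at 30 C for 48 hr. Growth read as absorbance at 600 nm, normalized to DMSO and equimolar FeCl3 plus clioquinol controls.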
aSyn rescue – qHTS of alpha-syn Inhibitors | Yeast expressing alpha-synuclein, growth rescue, BacTiter-Glo, 24 h | AID 652106, 2013 | hit rate 0.14% among 370,000 | Potency, µM (series often up to 46.1 µM), for inactives: at the highest dose growth rescue (activation), actives largely listed as activators; note: % of control where 0% means no effect; nearly all actives have a fitted effect of over 65% in size
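Screening used galactose-induced yeast with toxic alpha-synuclein levels, exposed to compound for 24 hr at 30 deg C. Cell growth, read with BacTiter-Glo luminescence, gave the measured signal.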
* = called active by the depositor; i = inactive; ? = inconclusive; · = no result given. Unless noted, calls come from the whole dose curve; as a rule, active = well fitted curve in the direction sought with a large enough effect; inconclusive = small, poorly fitted or top-dose-only effect, or another doubt; inactive = no such curve, though single readings can be large; an effect the other way counts as inactive or inconclusive. Potency is the fitted concentration of half-maximal effect.

SMILES	FUS suppressor	TDP43 rescue	ClpP mod	MmCpn inh	Abeta yeast res	aSyn rescue
O=C(Cn1cc(C(F)(F)F)cc(Cl)c1=O)NCc1ccc(Cl)cc1Cl	i	-14%	·	1%	i	-3%
c1ccc(-c2n[nH]c(-c3ccccn3)n2)cc1	i	12%	-9%	0%	i	-13%
CN(C)c1oc(-c2ccc(OCc3ccc(Cl)cc3)cc2)nc1C#N	i	-22%	16µM*	1%	i	0%
CCOC(=O)c1nnsc1Nc1ccc(C)c(C)c1	i	11µM*	2%	?	i	-5%
Cc1nn(-c2ccc(Cl)c(Cl)c2Cl)c(=O)c2ccccc12	i	16µM*	-1%	-18%	i	9%
O=C(Cc1ccccc1)Nc1cccc(-c2nnc(-c3ccco3)o2)c1	i	20%	25µM*	-4%	i	-3%
Cc1c(C)n(Cc2ccccc2)c2ccc(C(=O)NCCc3ccccc3Cl)cc12	i	-5%	16µM*	·	i	·
CCCN1CCN(C(c2cc3cc4c(cc3[nH]c2=O)OCO4)c2nnnn2C(C)(C)C)CC1 (stereo not given)	·	6%	?	-2%	i	1%
Cc1cccc(CNC(=O)CCn2c(=O)c3cccn3c3ccc(F)cc32)c1	i	-10%	-6%	·	i	·
COc1ccc(-n2ncc(C(=O)NCCCN3CCCCC3)c2C2CCN(C(=O)OC(C)(C)C)CC2)cc1	i	-9%	1%	·	i	·
Cc1nc(NCc2ccco2)c2oc3ccccc3c2n1	i	13%	14µM*	2%	i	-4%
CCOc1ccc(C(=O)Nc2ccc(C(=O)OCc3cc(=O)n4ccsc4n3)cc2)cc1	i	-10%	-2%	·	i	·
CS(=O)(=O)N1CCc2cc(C(=O)Nc3ccc(Cl)c(C(F)(F)F)c3)ccc21	i	19%	?	·	i	·
Cc1ccc2[nH]c(=O)c(CN(CCO)Cc3nnnn3Cc3ccco3)cc2c1	·	·	-12%	·	·	1%
CN(C)CCCNc1ncnc2c1c(-c1ccccc1)cn2-c1ccccc1	i	1%	-5%	1%	i	9%
Cc1c(Cl)cccc1NC(=O)CSc1nc(=O)n(CCCN2CCOCC2)c2c1CCC2	i	21%	20µM*	1%	i	-3%
CC(=O)NC(Cc1cccc(C)c1)C(=O)NC1CCN(c2ncccc2[N+](=O)[O-])CC1 (stereo not given)	·	13%	16µM*	2%	i	6%
O=S1(=O)C=C(SCc2cccc(Cl)c2)Nc2ccccc21	·	12%	32µM*	0%	i	0%
N#C/C(=C\c1c(N2CCCCC2)nc2ccccn2c1=O)C(=O)NC1CCS(=O)(=O)C1 (stereo not given)	i	23%	4µM*	1%	i	2%
Cc1ccc(C)c(N2CCN(C(=O)Cn3nc(Cc4cccnc4)c4ccccc4c3=O)CC2)c1	i	-12%	-1%	·	i	·
CCc1ccccc1NC(=O)Nc1cc(C(=O)NCc2ccc(C(C)C)cc2)ccc1N1CCCC1	i	-1%	1%	·	i	·
COc1ccc(C2CC(=O)c3cc(-c4nc(-c5cccc([N+](=O)[O-])c5)cs4)c(=O)n(-c4ccccc4C)c3C2)cc1 (stereo not given)	i	2%	1%	·	i	·
CC(C)c1ccc(S(=O)(=O)c2nnn3c2nc(N2CCOCC2)c2sccc23)cc1	i	-9%	-28%	·	i	·
CCOc1ccccc1C=Nc1ccccc1C(=O)Nc1ccccc1	·	18%	-3%	-3%	i	-9%
COc1ccc(Cl)cc1NC(=O)CSc1ccc2nnc(CCNS(=O)(=O)c3ccccc3)n2n1	i	13%	0%	·	i	·
SMILES	FUS suppressor	TDP43 rescue	ClpP mod	MmCpn inh	Abeta yeast res	aSyn rescue
COC(=O)[C@@]12CCCCN1[C@H](c1ccc(-c3ccc4c(c3)OCO4)c(OC)c1)[C@@H]1C(=O)N(C)C(=O)[C@@H]12	11µM*	13µM*	-29%	-3%	i	15%
Cc1ccnc2cc(Cl)c(Cl)cc12	·	·	-1%	·	·	4%
CCc1ccc(C(=O)NC2=NC(c3cc(OC)ccc3OC)CC(=O)N2)cc1 (stereo not given)	i	0%	0%	·	i	·
COc1ccc2c(c1)c1c(c(=O)n(-c3ccc(F)c(Cl)c3)c(=O)n1CC(N)=O)n2C	i	?	4%	·	i	·
CC(C1=C(CCN(C)C)Cc2ccccc21)c1ccccn1 (stereo not given)	·	24%	32µM*	·	i	-7%
COc1cc(Cl)c(CC(=O)NO)cc1OC	·	·	2%	·	·	-4%
Clc1ccc(CCNc2nc3cc(Cl)c(Cl)cc3n3cnnc23)cc1	i	29%	-17%	·	i	·
CCn1c(Cc2cccs2)nnc1SCC(=O)Nc1ccc(Cl)cc1C	i	·	·	·	·	·
C[n+]1ccc(C(c2c[nH]c3ccccc23)c2cc[n+](C)c3ccccc23)c2ccccc21	·	·	-16%	·	·	·
COc1ccccc1CN=c1c([N+](=O)[O-])nn(-c2ccc3c(c2)OCCO3)n1O	i	18µM*	-8%	2%	i	6%
COc1ccc(C2CC(=O)c3cnc(NC(=O)c4cccc(OC)c4)nc3C2)cc1 (stereo not given)	i	?	0%	1%	i	1%
Cc1ccc(S(=O)(=O)c2cn(Cc3ccccc3)c3cc(N4CCOCC4)c(F)cc3c2=O)cc1	i	24%	28µM*	·	i	·
